Laboratory results published in publication PMC4552634, “A New Set of Chemical Starting Points with Plasmodium falciparum Transmission-Blocking Potential for Antimalarial Drug Discovery” (PLoS ONE, 2015).
Among all 13,000 compounds or so, about 3,200 (25%) showed an effect of 50% or more. The list shows a part of the results.

test system: P. falciparum stage V gametocytes; parameters: BacTiter-Glo ATP luminescence viability of purified stage V gametocytes in 384-well plates, per cent inhibition versus DMSO; conditions: 48 h, 5 µM; inhibitor

Compound	% Inhibition [%]
Cn1cnc(CCNC(=O)c2ccc(-c3cccc(-c4nc5cc(F)ccc5[nH]4)c3)cc2)c1 [TCMDC-132497]	-1.156
Cc1cc(N[C@@H](CC(C)C)C(=O)NC2CCCC2)nc(NCC2CCCCC2)n1 [TCMDC-134936]	-32.07
O=C(NC1CCCCC1)c1csc(C2CCCN(C(=O)c3ccc(O)c(-c4cccc(C(F)(F)F)c4)c3)C2)n1 (stereo not drawn) [TCMDC-140156]	5.189
Cc1ccc(C2=NNC3(S2)C(=O)N(C)c2ccccc23)cc1 (stereo not drawn) [TCMDC-123863]	24.25
CC(C)C(C(=O)Nc1ccc(S(=O)(=O)N(C)C)cc1)c1ccc(Cl)cc1 (stereo not drawn) [TCMDC-125113]	56.45
CC(C)(C)OC(=O)N[C@@H](CS(=O)(=O)CCN=C(N)COCc1ccccc1)C(=O)OC(C)(C)C [TCMDC-138107]	24.21
Cc1ccccc1C1CCN(C2CCC(NC(=O)/C=C/c3cccc(F)c3F)CC2)CC1 (stereo not drawn) [TCMDC-133525]	-91.19
Cc1nc(N/C=C/c2ccc(O)cc2)cc(N2CCCC2)n1 [TCMDC-135162]	20.32
O=C(CCc1cnc[nH]1)Nc1cccc(-c2cccc(-c3nc4ccc(C(F)(F)F)cc4[nH]3)c2)c1 [TCMDC-132157]	-1.759
Cc1ccc(NS(=O)(=O)c2cccs2)cc1-c1cccc(C(=O)Nc2ccc(F)cc2)c1 [TCMDC-133590]	-57.86
CCC(CC)(CCC#N)CN(C[C@@H](O)[C@H](Cc1ccccc1)NC(=O)OC(C)(C)C)S(=O)(=O)c1ccc(OC)cc1 [TCMDC-138270]	4.425
CCOc1cc(C(=O)NCCN2CCCCC2)ccc1-c1nc2ccc(Cl)cc2[nH]1 [TCMDC-140913]	5.667
Cc1cc(Nc2cccc(C(F)(F)F)c2)nc(Nc2cccc(C(F)(F)F)c2)n1 [TCMDC-124213]	-15.06
Cc1c(CN2CCC(N3CCC(C(=O)NC4CC4)CC3)CC2)[nH]c2c(Cl)cccc12 [TCMDC-124608]	11.69
COc1cccc(C(=O)NCCOc2ccccc2)c1Oc1ccccc1 [TCMDC-141238]	4.712
O=S(=O)(c1cc(Cl)ccc1Cl)N1CCCCC(c2ccc(C(F)(F)F)cc2)=N1 [TCMDC-134538]	-6.074
Oc1ccc(-c2ccccc2)cc1CNC1CCCCC1 [TCMDC-137603]	-11.44
C=C(C)C1CC=C(CN2CCC(N3CCc4cc(NC(=O)c5cc(C)on5)ccc43)C2)CC1 (stereo not drawn) [TCMDC-135089]	10.83
CC(C)(c1ccccc1)c1ccc(O)c(CN2CCOCC2)c1 [TCMDC-124276]	-17.17
O=C(Nc1cccc(CN2CCCN(Cc3ccsc3)CC2)c1)c1ccc(-c2ccccc2)cc1 [TCMDC-141840]	82.52
N=C(N=C(NCCCCCCNC(=NC(=N)Nc1ccc(Cl)cc1)N1CCCCC1)N1CCCCC1)Nc1ccc(Cl)cc1 [TCMDC-131811]	119.8
COC(=O)c1c(C#N)c(OC)cc(O)c1CSC[C@H](Nc1nc(-c2ccc([N+](=O)[O-])cc2)cs1)C(=O)NCCN1CCCCC1 [TCMDC-138651]	-15.18
O=C(NCc1ccccc1)C1Cc2c([nH]c3ccc(Br)cc23)C2(CCN(Cc3ccccc3)CC2)N1 (stereo not drawn) [TCMDC-141183]	77.73
CCC(CC)CN1C(=O)C(C)(c2ccccc2)N=C1N (stereo not drawn) [TCMDC-137051]	1.821
CCN(CC)CCN(Cc1ccc(-c2ccc(C(F)(F)F)cc2)cc1)C(=O)Cn1c(CCc2cc(F)c(F)cc2F)nc(=O)c2ccccc21 [TCMDC-140949]	56.5

Compound	% Inhibition [%]
Cc1noc(-c2ccc3c(c2)CCN(CCC2CCC(NC(=O)c4cc5ccccc5[nH]4)CC2)CC3)n1 (stereo not drawn) [TCMDC-139876]	-74.07
CCC[C@@H]([C@@H](CC1CCCCC1)C(=O)N[C@H](C(=O)Nc1nccs1)C(C)(C)SC)N(O)C=O [TCMDC-138113]	-0.06569
CN(CCCCNC(=O)/C=C/c1ccccc1)C1CC2(CCN(C(=O)OC(C)(C)C)CC2)c2ccccc21 (stereo not drawn) [TCMDC-132882]	-12.8
CCCCCN1CCN(Cc2cccc(NC(=O)c3ccc(Cl)c(Cl)c3)c2)CC1 [TCMDC-134616]	-65.82
Cc1cccc2[nH]c(-c3cccc(-c4cccc(NC(=O)Nc5cccc(C#N)c5)c4)c3)nc12 [TCMDC-133194]	-35.1
COc1cc(CN2CCC(C(=O)Nc3ccc(-c4cccc(C)c4)cc3)CC2)ccc1O [TCMDC-124633]	46.38
Cc1cc(N2CCC(N(C)C)C2)nc(Nc2ccc(Cl)cc2)n1 (stereo not drawn) [TCMDC-137011]	-3.517
Oc1ccc(CCNc2nc(NCCCOc3cccc(-c4ccccc4)c3)nc(N3CCNCC3)n2)cc1 [TCMDC-134043]	-9.264
CCOc1ccccc1C=CC(=O)Nc1ccc2nc(N3CCN(C)CC3)cc(C)c2c1 [TCMDC-123801]	-1.147
CC(C)N1CCC(N(Cc2ccc(-c3ccc(Cl)cc3)cc2)C(=O)Cn2c(CCc3cccc(F)c3F)nc(=O)c3ccccc32)CC1 [TCMDC-141368]	117.4
COc1cc2c(cc1OCCN1CCC(N)CC1)N(C(=O)/C=C/c1ccccc1Cl)CC2 [TCMDC-140969]	75.81
COc1cc2c(cc1C(F)(F)F)N(C(=O)Nc1cc(F)c(F)c(-c3cccnc3)c1)CC2 [TCMDC-139061]	5.239
COc1ccccc1CCNc1nc(C)cc(N[C@@H](Cc2ccccc2)C(=O)NCc2cccs2)n1 [TCMDC-134802]	51.92
O=C(/C=C/c1ccc(Cl)c(Cl)c1)NCCCCCN1CCC(NC(=O)Nc2ccc(C(F)(F)F)cc2)C1 (stereo not drawn) [TCMDC-139527]	-24.61
CCOc1ccc(Br)cc1/C=C/C(=O)Nc1ccc2c(c1)C1CCC2N1C (stereo not drawn) [TCMDC-134191]	-33.77
O=C(/C=C/c1ccc(-c2nc3ccc(Cl)cc3[nH]2)cc1)NC1CCN(Cc2ccccc2)CC1 [TCMDC-140443]	63
COc1ccc(Oc2ccc(-c3c(C)[nH]c(C)c(Cl)c3=O)cc2)cc1 [TCMDC-136134]	78.59
Cl.c1ccc2c(Nc3ccc(Cc4ccc(Nc5c6ccccc6nc6ccccc56)cc4)cc3)c3ccccc3nc2c1 [TCMDC-137354]	113.6
O=C(NC1CCN(c2ccnc3ccccc23)C1)c1ccc(OC(F)(F)F)cc1 (stereo not drawn) [TCMDC-133582]	-7.681
Cc1ccc(F)c(C(=O)Nc2cccc(-c3nn4ccccc4c3-c3ccnc(Nc4cccc(F)c4)n3)c2)c1F [TCMDC-135846]	-36.31
CS(=O)(=O)NCCCNCc1ccc(-c2ccc(-c3nc4cc(F)ccc4[nH]3)cc2)cc1.O=C(O)C(F)(F)F [TCMDC-133081]	-74.36
COc1ccc(/C=C/C(=O)NCCCCCN2CCC(c3c[nH]c4ccccc34)CC2)cc1O [TCMDC-139754]	-52.52
O=C(Nc1ccc(N2CCN(Cc3c[nH]c4cc(F)ccc34)CC2)cc1)c1ccccc1-c1ccc(C(F)(F)F)cc1 [TCMDC-138521]	1.427
CCOC(=O)N1CCN(CCCCNc2c3ccc(Cl)cc3nc3ccc(OC)cc23)CC1.Cl [TCMDC-137579]	70.35
Cc1oc(-c2ccc(Cl)cc2)cc1C(=O)NCCC1CCN(CCCCCNC(=O)/C=C/c2ccc(Cl)c(Cl)c2)CC1 [TCMDC-140009]	105.7

Compound	% Inhibition [%]
c1ccc(C2CCN(Cc3ccc(-c4c[nH]c5nc(NC6CCCC6)ncc45)cc3)CC2)cc1 [TCMDC-133772]	-64.75
COc1ccc2nc3cc(Cl)ccc3c(NCCCCN3CCNCC3)c2c1 [TCMDC-137578]	99.69
NCc1ccc(CNCc2cccc(-c3cccc(-c4nc5ccccc5[nH]4)c3)c2)cc1 [TCMDC-132817]	74.49
CC(C)C[C@H](NC(=O)OC(C)(C)C)C(=O)Nc1ccc(Cc2ccc(NC(=O)[C@H](CC(C)C)NC(=O)OC(C)(C)C)cc2)cc1 [TCMDC-131866]	-6.979
COc1cc2nc(NCCc3ccccc3)nc(NCCCc3ccccc3)c2cc1OC [TCMDC-135301]	108
CC1=C(C(=O)Nc2ccc(Cl)cc2)C(c2ccncc2)n2nc(C(F)(F)F)nc2N1 (stereo not drawn) [TCMDC-124419]	-9.933
Cn1nc(-c2ccc(S(=O)(=O)N3CCC(CN4CCC(c5c[nH]c6ccccc56)CC4)CC3)s2)cc1C(F)(F)F [TCMDC-140171]	114.8
CC(C)CCN1CCC(Oc2cccc(NC(=O)c3ccc(C(F)(F)F)cc3)c2)CC1 [TCMDC-133738]	13.2
CN1CCN(c2cc3c(Nc4ccc5c(cnn5Cc5ccccc5)c4)ncnc3cn2)CC1 [TCMDC-137767]	5.484
CCOC(=O)NC1=NC(C)(C)N(OCCCOc2cc(Cl)c(Cl)cc2Cl)C(NC(=O)OCC)=N1 [TCMDC-131743]	1.787
COc1nc2c(N3CCN(CCNCc4ccc5c(n4)NC(=O)CS5)CC3)ccnc2cc1F [TCMDC-135193]	-2.167
CCN(CC)CCCNc1ncc2c(-c3ccc(NC(=O)Nc4cc(C(F)(F)F)ccc4F)c(F)c3)nn(C)c2n1 [TCMDC-141609]	106.5
CNCCNCc1ccc(-c2ccc(-c3nc4c(C)cccc4[nH]3)s2)cc1 [TCMDC-132828]	96.61
CO/C(=C\C=C\c1cc2cc(Cl)c(Cl)cc2[nH]1)C(=O)NCCCNC12CC3CC(CC(C3)C1)C2 [TCMDC-139077]	103
Cn1c2c(c3ccccc31)CN(CCC1(c3ccc(Cl)c(Cl)c3)CN(C(=O)c3ccccc3)CCO1)CC2 (stereo not drawn) [TCMDC-135562]	-29.91
CCCNCc1ccc(-c2ccc(CN(CCOC)C(=O)CCC(=O)c3ccc(OC)c(F)c3)cc2)nc1 [TCMDC-141537]	97.99
CCCCN(Cc1cc(Cl)c(OC)c(OC)c1)c1ccc(C(O)(C(F)(F)F)C(F)(F)F)cc1 [TCMDC-135446]	54.26
CC(C)CC(=O)Nc1cc(=O)[nH]c2nc(-c3ccccc3)nn12 [TCMDC-125475]	3.79
Cc1ccccc1CNc1noc(-c2c(-c3ccccc3)noc2C)n1 [TCMDC-134201]	-15.74
O=C(Nc1cccc(-c2ccc(-c3nc4ccccc4[nH]3)cc2)c1)c1cnn2cccnc12 [TCMDC-136866]	-17.05
Oc1ccc(CCNCCCCCCNCCc2ccc(-c3ccccc3)cc2)cc1O [TCMDC-131268]	113.1
COc1ccc2ccccc2c1CCCCN1CCN(CC(c2ccc(F)cc2)N2CCC2)CC1 (stereo not drawn) [TCMDC-135867]	60.92
CCn1c(Sc2ccc(C#N)c([N+](=O)[O-])c2)nnc1-c1ccc(OC)cc1 [TCMDC-135602]	29.96
Cc1ccccc1C1CCN(C2CCC(NC(=O)c3ccc(-c4cc(C(F)(F)F)nn4C)s3)CC2)CC1 (stereo not drawn) [TCMDC-134107]	-22.15
Clc1cccc(Nc2ccc3c(N4CCCCC4)ncnc3n2)c1 [TCMDC-134937]	52.12
